Screening data (PubChem)
PfGluPho inh = PfG6PD (Plasmodium falciparum) enzyme inhibition; PfGluPho enzyme, NADPH resazurin-diaphorase fluorescence; 350,000 compounds, 0.78% hits; inhibition, % at 20 µM;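 active = inhibition reaching at least a set limit at 20 µM in the primary screen, cut at about 59% in these data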;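 also: 0% = DMSO wells with substrate and 100% = DMSO wells lacking glucose-6-phosphate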
Cardio protect = myocardial damage modulation in H9c2 cells; 360,000 compounds, 0.63% hits; protection from H2O2 cell death, % at 20 µM; H9c2 cardiomyocytes, H2O2 injury protection, ATPLite, 2 h;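 active = compounds giving at least 50% protection of heart cells from peroxide-induced death in the single-dose screen, raw or plate-pattern-corrected value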;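 also: 0% = DMSO wells with peroxide and 100% = DMSO wells without peroxide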
CRFR2-BP antag = antagonists of CRF-binding protein/CRF-R2 receptor complex; inhibition, % at 11.8 µM; HEK293 CRF-R2/CRF-BP, CRF-induced calcium fluorescence; 350,000 compounds, 0.59% hits;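 active = inhibition of the ligand-induced calcium signal above about 50% at the single tested concentration, limit read from the data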
FAS-TE inh = FAS thioesterase (human) inhibition; P49327; recombinant FAS-TE, OMFH fluorogenic substrate, fluorescence endpoint; inhibition, % at 15 µM; 360,000 compounds, 0.67% hits; AID 602261;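 active = compounds whose normalised, plate-corrected inhibition of enzyme fluorescence in the single-dose primary screen is 50% or more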;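 also: 0% = DMSO with enzyme and 100% = substrate without enzyme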
CRFR2-BP ag = agonists of human CRF-binding protein/CRF-R2 receptor complex | 350,000 compounds, 0.46% hits | AID 588473 | HEK293 CRF-R2/CRF-BP, calcium dye fluorescence (FLIPR); percent of saturating CRF peptide response | activation, % at 13.2 µM;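 active = activation of at least 50%, plus an integration ratio under a set limit after plate pattern correction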;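 also: plate controls were neutral control wells without compound for no effect and CRF at EC100 for full effect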
aDG glyco up = increases alpha dystroglycan glycosylation; 360,000 compounds, 0.22% hits; Pro5-aDG cells, alpha-DG glycosylation AlphaScreen (IIH6); 0% Pro5, 100% B10-LARGE cell signal; activation, % at 10 µM;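 active = activation of at least 8% versus controls, or a plate z-score of at least 8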;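 also: Pro5 are CHO cells carrying HIG-tagged alpha-DG that lacks glycosylation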
PfGluPho conf = PfG6PD inhibition, single-dose confirmed; shares compounds with PfGluPho inh; recombinant PfGluPho, NADPH-diaphorase-resazurin fluorescence; inhibition, % at 20 µM; 2,400 compounds, 34% hits;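 active = inhibition of at least 50% at 20 µM in any single replicate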;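 also: 0% = DMSO with substrate and 100% = DMSO lacking glucose-6-phosphate substrate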
Diaphorase 10uM = diaphorase inhibition or oxidation at 10 uM NADPH; shares compounds with PfGluPho inh; inhibition, % at 20 µM; 820 compounds, 39% hits; diaphorase-coupled resazurin reduction, fluorescence, NADPH 10 uM;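 active = average inhibition reaching 50% or more with the compound at 20 µM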;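 also: resorufin red fluorescence formed as diaphorase reduces resazurin using NADPH; 0% = DMSO with enzyme and 100% = DMSO without enzyme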
Diaphorase 30uM = counter-screen for P. falciparum G6PD inhibitors: diaphorase inhibitors, oxidizers | 820 compounds, 29% hits | AID 504863 | Diaphorase/resazurin coupled assay, resorufin fluorescence, 30 uM NADPH | inhibition, % at 20 µM | shares compounds with PfGluPho inh;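 active = inhibition averaging 50% or more, tested at 20 µM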;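 also: 0% = DMSO with enzyme and 100% = DMSO wells lacking diaphorase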
Starred values were filed as active, the others as inactive; . = not tested or not shown. Compounds with a hit are over-represented: about 3.2% of the library has one in this group of screens.

SMILES	PfGluPho inh	Cardio protect	CRFR2-BP antag	FAS-TE inh	CRFR2-BP ag	aDG glyco up	PfGluPho conf	others
c1ccc(OCc2nnc3n2N=C(c2ccccc2)CS3)cc1	100*	-1	13	16	-1	0	58*	Diaphorase 10uM=41;Diaphorase 30uM=29
CCSc1nnc(Nc2ccc(C)cc2)s1	66*	-8	-35	0	-1	0	24
Cn1c(-c2cccc([N+](=O)[O-])c2)cnc1NCc1cccc(F)c1	-7	7	8	7	-2	0	.
CC(SC1=NCCN1S(=O)(=O)c1ccccc1)c1ccccc1 (stereo unspecified)	62*	-3	11	16	-1	0	24
O=C(Nc1ccc2nc(-c3ccccc3)[nH]c2c1)c1cccs1	76*	-8	-18	1	-4	0	8
CCC(CC)=NNc1cccc([N+](=O)[O-])c1	7	4	12	-1	0	0	.
O=c1c2cn[nH]c2[nH]c(=S)n1-c1ccccc1	59*	8	37	-8	1	0	0
COc1ccc(NC(=O)CN(C)C(C)C(=O)NC(=O)NC2CCCCC2)cc1 (stereo unspecified)	-6	-7	-5	-2	0	0	.
O=C(NNC(=O)c1ccc(F)c(S(=O)(=O)N2CCOCC2)c1)c1ccc(Br)cc1	-15	-3	3	-5	-1	0	.
Cn1c(=O)[nH]c(=O)c2c1nc(SCC(=O)O)n2CCc1ccccc1	63*	4	-7	-3	1	0	9
CCC(C)C(=O)Nc1nc(-c2ccc3c(c2)NC(=O)CO3)cs1 (stereo unspecified)	64*	6	0	46	-1	0	14
Nc1o[nH]c(=O)c1C1CCCCC1	-3	0	-12	-4	-2	0	.
Cc1nnc(N/N=C/c2ccc(-c3ccc(Br)cc3)o2)n1N	61*	-7	21	-4	0	0	48
COc1cc(N=c2ssnc2Cl)cc(OC)c1OC	83*	8	-6	-6	-2	0	68*	Diaphorase 10uM=-26;Diaphorase 30uM=-22
O=c1ccc2cc3c(-c4ccccc4)coc3cc2o1	6	0	8	10	0	0	.
Cc1ccc2cccc(NS(=O)(=O)c3ccccc3)c2n1	139*	.	-32	.	-8	.	105*	Diaphorase 10uM=102*;Diaphorase 30uM=80*
C=CCNC(=O)c1sc(=S)n(-c2ccc(C(=O)OCC)cc2)c1N	68*	-1	10	-9	-1	0	34
CCOC(=O)c1ccc(S(=O)(=O)Nc2cc(C(=O)O)ccc2Cl)cc1	48	-3	-4	-4	2	0	29
Brc1ccc2nc(-c3c[nH]c4ccccc34)cn2c1	93*	0	-14	5	2	0	32
CC(C)CCOCC(=O)Nc1cccc(C(=O)O)c1	0	2	11	-8	-1	0	.
CCOC(=O)C1=C(O)C(=O)N(C2CCCCC2)C1	7	-1	-3	-8	-1	0	.
Cc1ccccc1OCCC(=O)Nc1ccc2c(C)cc(=O)oc2c1	-3	-2	-1	3	0	1	.
COc1cc(/C=C2\C(=O)ON=C2c2ccccc2)cc(Cl)c1O	-1	-12	-18	-3	15	0	.
CCN1C(=O)/C(=C/C=C2/Sc3ccccc3N2CCO)SC1=S	41	8	-17	-2	15	0	.
Cc1nn(-c2ccccn2)c2c1C(=O)CC(C)(C)C2Br (stereo unspecified)	-3	2	-11	0	0	0	.
SMILES	PfGluPho inh	Cardio protect	CRFR2-BP antag	FAS-TE inh	CRFR2-BP ag	aDG glyco up	PfGluPho conf	others
CCOc1ccccc1CN1CCNC(=O)C1CC(=O)N(C)C1CCOCC1 (stereo unspecified)	15	-4	-8	-7	0	0	.
CCSc1nnc(NC(=O)c2ccccc2)s1	62*	8	-4	-8	1	0	21
O=c1c(O)c(-c2cc(O)c(O)c(O)c2)oc2cc(O)cc(O)c12	67*	24	-58	7	3	0	47
CCCCCCCC(=O)N/N=C/c1ccc([N+](=O)[O-])o1	35	-10	-12	32	2	1	.
O=C(Nc1nnc(CSCc2ccccc2F)s1)c1cccc([N+](=O)[O-])c1	61*	-6	-23	24	2	0	43
Cc1nnc(N/N=C\c2ccc(-c3cccc(C(=O)O)c3)o2)n1N	71*	-8	12	-7	10	1	52*	Diaphorase 10uM=25;Diaphorase 30uM=18
CCOc1ccc(C2/C(=C(\O)c3cccc(OC)c3)C(=O)C(=O)N2c2ccccn2)cc1OC (stereo unspecified)	-22	0	-6	-4	-1	0	.
NCCNc1ccc(C(=O)N2c3ccccc3Sc3ccccc32)cc1[N+](=O)[O-]	69*	-14	-3	-55	2	0	92*	Diaphorase 10uM=17;Diaphorase 30uM=14
COc1cc2c(cc1[N+](=O)[O-])-c1ccc([N+](=O)[O-])cc1C2=NNC(N)=S	73*	2	-16	6	-2	-1	22
Cc1cc(C)c2c(-n3cccc3)c(NC(=O)OC(C)C)sc2n1	62*	16	-21	6	5	0	22
Cc1cc(NC(=O)CC(C)(C)C)nc2c1c(=O)oc1ccccc12	-5	5	-30	-2	0	0	.
Cc1cc(N)c2cc(NC(=O)/C=C/c3ccccc3Cl)ccc2n1	60*	-32	-10	0	0	0	1
CSCCC(NC(=O)c1ccco1)C(=O)NCc1ccc2c(c1)OCO2 (stereo unspecified)	-5	4	-8	-5	-1	0	.
C=CCN(CC=C)C(=S)NC(=O)c1ccc([N+](=O)[O-])cc1	86*	12	6	-3	2	1	-7
O=C(CNCc1ccccc1Cl)Nc1cc(S(=O)(=O)N2CCOCC2)ccc1Cl	1	-11	2	10	-1	0	.
